Values joined by “and” are separate entries in the source; they are usually repeats but may differ in a detail not shown here. Identical values can stand only once. Some structures have more than one record in an assay (separate samples or runs), and their calls can disagree. Active and inactive are the calls of the source. The calls were made as follows: active = hit-call score of the fitted dose curve at least 0.9, where 1 is the maximum; inactive = score below 0.9.

The nature of the test: ATG_PBREM_CIS: Attagene CIS-FACTORIAL HepG2 Assay for human Phenobarbital-responsive Enhancer Module (PBREM) (AID 2282955). To be noted: HepG2 PBREM cis-reporter, Attagene multiplexed transcription; actives raise or lower the signal. The protocol: ATG_CIS is a cell-based, multiplexed-readout assay that uses HepG2, a human liver cell line, with measurements taken at 24 hours after chemical dosing in a 24-well plate.ATG_PBREM_CIS is one of 52 assay component(s) measured or calculated from the ATG_CIS assay. It is designed to make measurements of mRNA induction, a form of inducible reporter, as detected with fluorescence intensity signals by Reverse transcription polymerase chain reaction (RT-PCR) and Capillary electrophoresis technology.Data from the assay component ATG_PBREM_CIS was analyzed into 1 assay endpoint. This assay endpoint, ATG_PBREM_CIS, was analyzed with bidirectional fitting relative to DMSO as the negative control and baseline of activity. Using a type of inducible reporter, measures of mRNA for gain or loss-of-signal activity can be used to understand the reporter gene at the transcription factor-level as they relate to the gene NR1I3. Furthermore, this assay endpoint can be referred to as a primary readout, because this assay has produced multiple assay endpoints where this one serves a reporter gene function. To generalize the intended target to other relatable targets, this assay endpoint is annotated to the nuclear receptor intended target family, where the subfamily is non-steroidal.
Human liver HepG2 cells are transiently transfected with multiple reporter transcription units (MRTUs) in 6-well plates using FuGene 6 reagent (Roche; 3 ml FuGene/1 mg DNA). The MRTU constructs are regulated by a cis-regulating element (promoter). […] A major difference between the CIS and TRANS system is that in CIS activities of endogenous TFs are measured, whereas the TRANS assay evaluates changes in activities of exogenous, chimeric NR-Gal4 proteins. […] At the end of 24 hour incubation, total RNA was isolated using TriZol reagent (Invitrogen). The isolated RNA is then reverse-transcribed using oligo(dT) primer and Mo-MLV reverse transcriptase (Invitrogen) with DNAse I (Ambion) treatment for 30 min. The one-tenth of the produced cDNA was amplified by PCR using Taq DNA polymerase (Invitrogen) and two reporter sequence-specific primers. The PCR products were fluorescently labeled by primer extension with 6-arboxyfluorescein (6-FAM) 5'-labeled reporter sequence-specific primer (2 min at 95 C, 20 s at 68 C and 10 min at 72 C) and these products were digested with 5U of HpaI (New England Biolabs) for 2h at 37 C. The fragments were purified using Qiaquick PCR columns (Qiagen), analyzed on an ABI 3130xL genetic analyzer (Applied Biosystems) with peak positions identified by using a set of X-rhodamine (ROX)-labeled MapMarker1000 molecular weight standards (BioVentures). The raw capillary electrophoresis data was processed using Attagraph software (Attagene).
The AC50 is the concentration at which the activity in the assay is half-maximal. For `CON(C)C(=O)Nc1ccc(Cl)c(Cl)c1`, the AC50 is 31.9 µM (active) and 27.2 µM (active); the outcome was inactive.

On to `Oc1ccccc1-c1ccccc1`, for which the outcome was inactive. Take `CC(C)Oc1cc(-n2nc(C(C)(C)C)oc2=O)c(Cl)cc1Cl`: the concentration at half-maximal activity (AC50) was 0.427 µM (active).

Take `COC(=O)N(OC)c1ccccc1COc1ccn(-c2ccc(Cl)cc2)n1`: the AC50 is 1.67 µM (active). With `CC(C)C1(C)N=C(c2nc3ccccc3cc2C(=O)O)NC1=O` (stereo not given), the outcome was inactive.

For `COc1nc(C)nc(NC(=O)NS(=O)(=O)c2ccccc2CCC(F)(F)F)n1`, the result was inactive. For `CCCCNC(=O)n1c(NC(=O)OC)nc2ccccc21`, the result was inactive.

With `CCON=C(CC)C1=C(O)CC(c2c(C)cc(C)cc2C)CC1=O` (stereo not given), the result was inactive. Regarding `CCc1nn(C)c(C(=O)NCc2ccc(C(C)(C)C)cc2)c1Cl`, the AC50 is 1.39 µM (active). Same read-out and setting: the same measure for `Cc1ccc(-c2c(Cl)nc(C#N)n2S(=O)(=O)N(C)C)cc1`: 11.9 µM (active). Take `CNC(=O)ON=CC(C)(C)SC`: the result was inactive. On to `CN(C)C(=S)SSC(=S)N(C)C`, for which the outcome was inactive. Turning to `COP(=S)(OC)Oc1nc(Cl)c(Cl)cc1Cl`, the outcome was inactive. As for `CCCC1COC(Cn2cncn2)(c2ccc(Cl)cc2Cl)O1` (stereo not given), the half-maximal activity concentration (AC50) is 50 µM (active) and the result was inactive. `CCCCNC(=O)OCC#CI`: the concentration at half-maximal activity (AC50) was 25.9 µM (active) and the result was inactive. As for `CCOP(=S)(OCC)SCn1c(=O)oc2cc(Cl)ccc21`, the AC50 was 7.17 µM (active).

As to `CCCCOC(=O)c1ccccc1C(=O)OCCCC`, the outcome was inactive; the AC50 is 27.5 µM (active) and 67 µM (active) and 50 µM (active). Consider `CCCN(CCC)c1c([N+](=O)[O-])cc(S(N)(=O)=O)cc1[N+](=O)[O-]`, for which the result was inactive and the AC50 was 2.2 µM (active).

Take `N#Cc1nn(-c2c(Cl)cc(C(F)(F)F)cc2Cl)c(N)c1S(=O)C(F)(F)F` (stereo not given): the AC50 is 19.4 µM (active) and the outcome was inactive. Turning to `CCNc1nc(Cl)nc(NCC)n1`, the result was inactive. Still for that read-out and setting: next, `CCOC(=O)C(Cl)Cc1cc(-n2nc(C)n(C(F)F)c2=O)c(F)cc1Cl` (stereo not given): “inactive”. As for `Cc1cc(Cl)ccc1OCC(=O)O`, the result was inactive. On the same count and under the same terms, the same measure for `CO/C=C(/C(=O)OC)c1ccccc1Oc1cc(Oc2ccccc2C#N)ncn1`: “inactive”. Same read-out and setting: the same measure for `O=C(O)COc1nc(Cl)c(Cl)cc1Cl`: “inactive”; for `C=CCC1=C(C)C(OC(=O)C2C(C=C(C)C)C2(C)C)CC1=O` (stereo not given): “inactive”; for `N#Cc1cc(Br)c(O)c(Br)c1`: “inactive”.

Regarding `CCOC(=O)CC(SP(=S)(OC)OC)C(=O)OCC` (stereo not given), the outcome was inactive. In the case of `COc1cnc(OC)n2nc(NS(=O)(=O)c3c(OCC(F)F)cccc3C(F)(F)F)nc12`, the outcome was inactive. Same read-out and setting: next, `COC(=O)C=C(C)OP(=O)(OC)OC`: “inactive”. For `C#CCOS(=O)OC1CCCCC1Oc1ccc(C(C)(C)C)cc1` (stereo not given), the AC50 was 1.39 µM (active). As for `OC(c1ccc(Cl)cc1)(c1cncnc1)c1ccccc1Cl` (stereo not given), the outcome was inactive. For the compound `COP(N)(=O)SC` (stereo not given), the outcome was inactive.

For the compound `COc1nc(C)nc(NC(=O)NS(=O)(=O)c2ccccc2Cl)n1`, the outcome was inactive.

`COc1ccc(C(c2ccc(OC)cc2)C(Cl)(Cl)Cl)cc1`: the outcome was inactive.

Values taken from PubChem BioAssay (EPA / NIEHS).
